The values below come from PubChem BioAssay (NCATS).

Records with an inconclusive call do not appear. The source made the active and inactive calls. Calls come from the whole dose curve; as a rule, active = well fitted curve in the direction sought with a large enough effect; inconclusive = small, poorly fitted or top-dose-only effect, or another doubt; inactive = no such curve, though single readings can be large; an effect the other way counts as inactive or inconclusive.

The nature of experiment [1]: Quantitative High-Throughput drug screen in 47 multiple myeloma cell lines against the NCATS MIPE library collection: ARD_JJKsccE7 cell viability assay (AID 1918929). A digest of the protocol: (§1)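 CellTiter-Glo ATP luminescence gave viability after 48 h compound treatment at 37C of 500 multiple myeloma cells per well. Normalisation used DMSO-only wells as 100% and media-only wells as 0% viability; primary qHTS of approved and investigational drugs.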

The nature of experiment [2]: Quantitative High-Throughput drug screen in 47 multiple myeloma cell lines against the NCATS MIPE library collection: Karpas620_DSMZ cell viability assay (AID 1918959). Note: nearly all actives have a fitted effect of over 30% in size. The procedure, abridged:
(§2)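 Myeloma cells (500 per well) were exposed to MIPE 4.0 compounds by pin transfer and incubated 48 hours at 37C, 5% CO2. Viability was read as ATP by CellTiter-Glo luminescence, normalised to DMSO (100%) and media-only (0%) wells.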

A short description of experiment [3]: Quantitative High-Throughput drug screen in 47 multiple myeloma cell lines against the NCATS MIPE library collection: KMM1_JCRB cell viability assay (AID 1918960). Note: nearly all actives have a fitted effect of over 30% in size. The procedure, abridged: (§3)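 Cell viability inhibition in this qHTS is measured via ATP content (CellTiter-Glo) after 48 h drug exposure at 37 °C. Wells hold 500 cells; DMSO-treated wells define 100% and medium-only wells 0%.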

The nature of experiment [4]: Quantitative High-Throughput drug screen in 47 multiple myeloma cell lines against the NCATS MIPE library collection: Karpas417_ECACC cell viability assay (AID 1918961). To be noted: Karpas417 myeloma viability, CellTiter-Glo ATP luminescence, 48 h; viability (% of DMSO): at 45.8 µM (top of the series). A digest of the protocol: as §1
The nature of experiment [5]: Quantitative High-Throughput drug screen in 47 multiple myeloma cell lines against the NCATS MIPE library collection: KHM11_PLB cell viability assay (AID 1918962). Note: nearly all actives have a fitted effect of over 35% in size. A digest of the protocol:
as §2

Experiment [6] is described as follows: Quantitative High-Throughput drug screen in 47 multiple myeloma cell lines against the NCATS MIPE library collection: JIM3_ECACC cell viability assay (AID 1918963; note: nearly all actives have a fitted effect of over 35% in size). The procedure, abridged: as §2
The nature of experiment [7]: Quantitative High-Throughput drug screen in 47 multiple myeloma cell lines against the NCATS MIPE library collection: INA6_PLB cell viability assay (AID 1918965; note: nearly all actives have a fitted effect of over 55% in size). A digest of the protocol:
as §1

Experiment [8] can be described thus: Quantitative High-Throughput drug screen in 47 multiple myeloma cell lines against the NCATS MIPE library collection: Karpas25_ECACC cell viability assay (AID 1918968; note: nearly all actives have a fitted effect of over 35% in size). The procedure, abridged:
as §1

Experiment [9] in a line: Quantitative High-Throughput drug screen in 47 multiple myeloma cell lines against the NCATS MIPE library collection: KMS27_JCRB cell viability assay (AID 1918970). Note: nearly all actives have a fitted effect of over 30% in size. The procedure, abridged:
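Viability inhibition screen, 48 h compound exposure, luminescent ATP read-out.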

Experiment [10] is described as follows: Quantitative High-Throughput drug screen in 47 multiple myeloma cell lines against the NCATS MIPE library collection: KMS12PE_JCRB cell viability assay (AID 1918972). Note: nearly all actives have a fitted effect of over 30% in size. The procedure, abridged: as §1
The nature of experiment [11]: Quantitative High-Throughput drug screen in 47 multiple myeloma cell lines against the NCATS MIPE library collection: AMO1_DSMZ cell viability assay (AID 1918927; note: nearly all actives have a fitted effect of over 30% in size). A digest of the protocol:
as §1

Experiment [12] is described as follows: Quantitative High-Throughput drug screen in 47 multiple myeloma cell lines against the NCATS MIPE library collection: H1112_PLB cell viability assay (AID 1918967; note: nearly all actives have a fitted effect of over 30% in size). A digest of the protocol: as §1
Experiment [13] in a line: Quantitative High-Throughput drug screen in 47 multiple myeloma cell lines against the NCATS MIPE library collection: ARP1_JJKsccF8 cell viability assay (AID 1918928; note: nearly all actives have a fitted effect of over 40% in size). A digest of the protocol:
as §3

Experiment [14] can be described thus: Quantitative High-Throughput drug screen in 47 multiple myeloma cell lines against the NCATS MIPE library collection: JIM1_ECACC cell viability assay (AID 1918964). A digest of the protocol:
as §1

A short description of experiment [15]: Quantitative High-Throughput drug screen in 47 multiple myeloma cell lines against the NCATS MIPE library collection: JJN3_DSMZ cell viability assay (AID 1918966; note: nearly all actives have a fitted effect of over 50% in size). The procedure, abridged: as §1
The nature of experiment [16]: Quantitative High-Throughput drug screen in 47 multiple myeloma cell lines against the NCATS MIPE library collection: KMS12BM_JCRB cell viability assay (AID 1918971). Note: nearly all actives have a fitted effect of over 35% in size. The procedure, abridged: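 Inhibition of cell viability is measured here. Each line was plated at 500 cells per well, treated with MIPE 4.0 drugs, kept 48 hours at 37C, then assayed for ATP content by CellTiter-Glo luminescence.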

Experiment [17] can be described thus: Quantitative High-Throughput drug screen in 47 multiple myeloma cell lines against the NCATS MIPE library collection: KMS20_JCRB cell viability assay (AID 1918973). Note: nearly all actives have a fitted effect of over 45% in size. A digest of the protocol: as §1
Experiment [18] is described as follows: Quantitative High-Throughput drug screen in 47 multiple myeloma cell lines against the NCATS MIPE library collection: KMS21BM_JCRB cell viability assay (AID 1918974). The conditions noted are these: ATP luminescence, 48 h; viability: at 45.8 µM (top of the series) unless noted. A digest of the protocol:
as §1

A short description of experiment [19]: Quantitative High-Throughput drug screen in 47 multiple myeloma cell lines against the NCATS MIPE library collection: EJM_DSMZ cell viability assay (AID 1918926; note: nearly all actives have a fitted effect of over 30% in size). The procedure, abridged: as §1
Potency is the fitted concentration of half-maximal effect.

As to `CCN1CCN(Cc2ccc(-c3cc4c(N[C@H](C)c5ccccc5)ncnc4[nH]3)cc2)CC1`, the Potency in experiment [1] is 0.0469 µM (active); in experiment [2], 0.0332 µM (active); in experiment [3] it was 0.0743 µM (active); in experiment [4], 8.33 µM (active); in experiment [5] it was 5.9 µM (active); in experiment [6], 0.469 µM (active). The Potency was 0.418 µM (active) in experiment [7], 2.09 µM (active) in [8], 0.0166 µM (active) in [9] and 0.0469 µM (active) in [10].
Take `CCNC(=O)Nc1ccc2ncc(Nc3ccc(C)cc3)nc2n1`: the Potency in experiment [11] was 2.35 µM (active); in experiment [1], 3.72 µM (active); in experiment [2], 1.87 µM (active); in [3], 2.64 µM (active); in experiment [4] it was 0.059 µM (active); in [5] it was 3.72 µM (active). The Potency in experiment [12] is 5.9 µM (active); in experiment [8] it was 5.9 µM (active); in experiment [9], 0.526 µM (active); in [10] it was 2.35 µM (active).
As to `CN(C)CC=CC(=O)Nc1cc2c(Nc3ccc(F)c(Cl)c3)ncnc2cc1O[C@H]1CCOC1`, the Potency in experiment [11] was 0.935 µM (active); in [13], 18.7 µM (active); in [1], 5.26 µM (active); in [2] it was 2.64 µM (active); in experiment [3] it was 3.72 µM (active); in [5], 7.43 µM (active). Further, the Potency in experiment [6] is 8.33 µM (active); in experiment [14], 2.96 µM (active); in experiment [7], 2.09 µM (active); in [15], 4.69 µM (active); in [12] it was 5.9 µM (active); in experiment [8] it was 1.32 µM (active). The Potency in experiment [9] was 2.64 µM (active); in experiment [16] it was 16.6 µM (active); in experiment [10], 1.18 µM (active); in [17] it was 2.09 µM (active); in experiment [18] it was 0.166 µM (active).
Take `Cc1ccc(S(=O)(=O)Nc2cc(Cl)ccc2C(=O)Nc2nc(-c3ccccc3)cs2)cc1`: the Potency in [13] was 20.9 µM (active); in [3], 4.18 µM (active); in [6], 5.26 µM (active); in [7] it was 8.33 µM (active); in [15], 18.7 µM (active); in [8] it was 5.26 µM (active). Besides, the Potency in [16] is 16.6 µM (active); in experiment [10] it was 2.64 µM (active).
As for `CC(C)c1noc(N2CCC(COc3ccc(-c4ccc(S(C)(=O)=O)cc4)nc3)CC2)n1`, the Potency entry in experiment [11], in [1], in experiment [2], in [4], in experiment [14] and in experiment [12] was “inactive” in each case. The Potency in experiment [7] was 1.87 µM (active); in experiment [8], 1.48 µM (active); in experiment [10], 0.418 µM (active).
For `Cc1cc(C(=O)N2CCN(c3cccc(Cl)c3)CC2)n(-c2ccccc2)n1`, the Potency in experiment [11] was 0.0332 µM (active); in [13], 0.59 µM (active); in [1] it was 0.264 µM (active); in experiment [2], 0.0296 µM (active); in experiment [3] it was 0.187 µM (active); in experiment [5] it was 0.418 µM (active). The Potency in experiment [6] is 0.418 µM (active); in experiment [7], 0.418 µM (active); in [8] it was 1.32 µM (active); in experiment [9], 0.148 µM (active); in experiment [16], 0.264 µM (active); in experiment [10], 0.743 µM (active). Further, the Potency in [17] is 0.209 µM (active).
For the compound `CC(C)(C)NC(=O)[C@H]1CN(Cc2cccnc2)CCN1C[C@@H](O)C[C@@H](Cc1ccccc1)C(=O)N[C@H]1c2ccccc2C[C@H]1O`, the Potency result in [1], in experiment [2], in [4] and in [14] was “inactive” throughout. For the same compound, the Potency was 5.26 µM (active) in experiment [6], 20.9 µM (active) in [7] and 4.18 µM (active) in experiment [8].
For the compound `COc1cc(-c2nn(C3CCC(N4CCN(C(C)=O)CC4)CC3)c3ncnc(N)c23)ccc1NC(=O)c1cc2ccccc2n1C` (stereo unspecified), the Potency in [19] was 20.9 µM (active); in experiment [1], 0.372 µM (active); in experiment [3] it was 0.372 µM (active); in [6], 2.35 µM (active); in [7], 2.96 µM (active); in [12], 0.0833 µM (active). Besides, the Potency in experiment [16] is 10.5 µM (active). In addition, the Potency result in experiment [4] is “inactive”.
For the compound `Nc1cccc(-c2cc3c(Oc4cccc(O)c4)ncnc3[nH]2)c1`, the Potency in [13] was 20.9 µM (active); in experiment [5], 16.6 µM (active); in experiment [6] it was 16.6 µM (active); in experiment [7], 8.33 µM (active); in [8] it was 18.7 µM (active); in experiment [16], 20.9 µM (active). The Potency entry in [2] and in experiment [10] was “inactive” each time.
For `Cc1cn(-c2cc(NC(=O)c3ccc(C)c(Nc4nccc(-c5cccnc5)n4)c3)cc(C(F)(F)F)c2)cn1`, the Potency is 18.7 µM (active) in experiment [19], 0.264 µM (active) in experiment [3], 18.7 µM (active) in [15] and 20.9 µM (active) in experiment [16]. For the same compound, the Potency result in experiment [2], in experiment [5], in experiment [6], in [12], in experiment [8] and in [10] was “inactive” each time.
As to `C[C@@H]1COC(Nc2ccc3ncnc(Nc4ccc(OCc5nccs5)c(Cl)c4)c3c2)=N1`, the Potency in experiment [11] is 4.69 µM (active); in [2], 14.8 µM (active); in [3], 10.5 µM (active); in experiment [5], 16.6 µM (active); in experiment [6], 2.35 µM (active); in experiment [14] it was 13.2 µM (active). The Potency was 4.69 µM (active) in experiment [7]; 20.9 µM (active) in experiment [15]; 1.32 µM (active) in [12]; 2.64 µM (active) in experiment [8]; 9.35 µM (active) in [9]; 14.8 µM (active) in experiment [16]. In addition, in [10], the Potency was 16.6 µM (active).
Turning to `Cc1cc(CN2CCN(c3c(Br)cnc4nc(-c5ccc(N6CCN(C)CC6)cc5)[nH]c34)CC2)no1`, the Potency is 14.8 µM (active) in experiment [13]; 5.26 µM (active) in experiment [5]; 7.43 µM (active) in experiment [6]; 2.64 µM (active) in [7]; 10.5 µM (active) in experiment [12]; 3.32 µM (active) in [8]. Besides, the Potency in experiment [16] is 18.7 µM (active). The Potency result in [3] and in experiment [4] was “inactive” in each case.
Turning to `CS(=O)(=O)c1ccc(-c2cnc(N)c(C(=O)Nc3ccccc3)n2)cc1`, the Potency result in experiment [1], in experiment [2], in [15] and in experiment [17] was “inactive” each time. Also, in experiment [12], the Potency is 4.18 µM (active).
`O=c1c2ccccc2nc2n1CCc1c-2[nH]c2ccccc12`: the Potency result in experiment [1], in [4], in experiment [14], in experiment [16] and in [10] was “inactive” throughout. Further, the Potency in experiment [2] is 18.7 µM (active).
For the compound `O=C(NCCS(=O)(=O)c1ccc(C(F)(F)F)cn1)c1ccc(Cl)cc1`, the Potency result in experiment [11], in experiment [13], in [1], in experiment [2], in experiment [3] and in experiment [5] was “inactive” throughout. Moreover, the Potency result in experiment [6], in [7], in experiment [15], in [12] and in experiment [10] was “inactive” in each case. Moreover, the Potency in [4] and in experiment [16] was 0.0235 µM (active) throughout.
As for `CC(C)(C)c1cc(NC(=O)Nc2ccc(-c3cn4c(n3)sc3cc(OCCN5CCOCC5)ccc34)cc2)no1`, the Potency entry in [2] and in [18] was “inactive” each time. The Potency was 3.32 µM (active) in experiment [7], 13.2 µM (active) in experiment [8] and 16.6 µM (active) in experiment [16].
